Screening data as filed in PubChem.
VACV Venus inh – vaccinia inhibition (Venus reporter) | Vaccinia virus Venus reporter expression, fluorescence | Potency, µM (doses to about 36.5 µM), without a hit: top-dose activity change, negative = inhibition, actives largely listed as inhibitors | hit rate 0.46% among 330,000; calls by dose curve; tested in A549 cells; also: % is scaled to controls: 0 for no effect and ±100 for the full control effect; nearly all actives have a fitted effect of over 30% in size
Pf growth 96h – P. falciparum growth inhibition at 96 hours; hit rate 6.9% among 320,000; AID 504834; P. falciparum luciferase reporter growth, 96 h; Potency, µM (doses to about 28.7 µM), without a hit: at the highest dose activity change, negative = inhibition, usual class: inhibitors; also: % is scaled to controls: 0 for no effect and ±100 for the full control effect
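Delayed-death screen, second-generation endpoint: infected erythrocytes, 2% hematocrit, 0.05% parasitemia final; 96 hours at 37 C, 5% CO2; luciferase detection reagent; luminescence decrease equals reduced growth.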
Pf growth 48h – inhibits P. falciparum growth in the first generation, 48 h. Potency, µM (series often up to 28.7 µM), without a hit: top-dose activity change, negative = inhibition, actives largely listed as inhibitors. P. falciparum luciferase growth in erythrocytes, 48 h. hit rate 5.9% among 310,000; also: % is scaled to controls: 0 for no effect and ±100 for the full control effect
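Luminescence readout; reporter = integrated firefly luciferase in P. falciparum. RBC culture at 2% hematocrit, 0.1% parasitemia final, 37 C/5% CO2; decreased signal taken as growth inhibition.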
VACV mCherry inh – vaccinia inhibition (mCherry reporter). hit rate 0.63% among 310,000. Vaccinia virus mCherry reporter infection, fluorescence. Potency, µM (titrated, usually from 36.5 µM), without a hit: top-dose activity change, negative = inhibition, actives largely listed as inhibitors; calls by dose curve; tested in A549 cells; also: % is scaled to controls: 0 for no effect and ±100 for the full control effect; nearly all actives have a fitted effect of over 35% in size
HCV inhibitor – blocks hepatitis C virus | Huh7.5.1 HCVcc-Cre infection, luciferase reporter, 44 h | Potency, µM (top dose mostly 41.8 µM), for the others: at the highest dose activity change, negative = inhibition, hits mostly inhibitors | hit rate 3.4% among 340,000; also: % is scaled to controls: 0 for no effect and ±100 for the full control effect
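Seed cells (1,000/well) for 4 h; treat with compound and infect with HCVcc-Cre, moi about 0.5. Incubate 44 h, then detect luciferase activity.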
NS1 function inh – blocks influenza NS1 protein function. Potency, µM (highest dose often 46.1 µM), without a hit: top-dose activity, positive = more growth. hit rate 0.4% among 270,000. AID 2326; calls by dose curve; also: actives are rising curves; nearly all actives have a fitted effect of over 50% in size
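S. cerevisiae expressing influenza A NS1, grown in glucose, washed, then diluted 1:100 into pH 6.0 -URA galactose medium with 23 nl compound. Growth recovery read as OD600; NS1-free strain serves as control.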
* = called active by the depositor; i = inactive; ? = inconclusive; · = no result shown; [ ] = remark or other dose. Shown are actives, neighbours in structure and some others; about 11% of the full set was active somewhere. Unless noted, calls follow the shape of the dose curve; as a rule, active = well fitted inhibition curve with a large enough effect; inconclusive = small, poorly fitted or top-dose-only effect, or another doubt; inactive = no such curve, though single readings can be large or run the other way. Potency is read from the fitted curve at half-maximal effect.

SMILES	VACV Venus inh	Pf growth 96h	Pf growth 48h	VACV mCherry inh	HCV inhibitor	NS1 function inh
CC1CCCN(C(=O)C(C)Sc2nc(-c3ccccc3)cc(C(F)(F)F)n2)C1 (stereo not drawn)	-15%	·	2.6µM*	i	?	3%
COc1ccc(C(=O)C2CCN(C(=S)Nc3ccc(F)cc3)CC2)cc1	-1%	?	7%	-10%	?	·
CCOc1ccc2nc(NC(=O)c3cccc(-c4cc5ccccc5oc4=O)c3)sc2c1	?	203%	26%	?	?	14%
Cc1nnc(N2CCC(C(=O)N3CCCCCC3)CC2)c2nn(-c3ccc(Cl)cc3)c(C)c12	·	-14%	?	·	8.9µM*	6%
CC(C)CCNC(=O)Cn1c(=O)oc2cc(S(=O)(=O)N3CCc4ccccc43)ccc21	-9%	12µM*	·	i	-22%	-61%
Cc1nn2c(nc(N3CCCCC3)c3ccccc32)c1C=O	-11%	5.2µM*	3.3µM*	-1%	?	6%
CSc1nnc2n(C)c3c(c(=O)n12)C1(CCCC1)Cc1ccccc1-3	·	10µM*	?	·	?	?
N#Cc1c(NC(=O)CSc2nnc(-c3ccncc3)n2CC2CCCO2)sc2c1CCCC2 (stereo not drawn)	-13%	?	17%	-23%	9%	3%
COc1ccc(CCN(C(=O)C(F)(F)F)C(C(=O)NC2CCCCC2)c2ccc(C)s2)cc1OC (stereo not drawn)	-5%	?	4.1µM*	-8%	?	4%
CC(=NCC1CCCO1)c1c(O)n(C2CCCCC2)c(=O)[nH]c1=O (stereo not drawn)	·	-21%	-14%	·	13%	-2%
Cc1cccn2c(=O)c(C=C(C#N)C#N)c(N3CCN(c4cccc(Cl)c4)CC3)nc12	-9%	?	7.4µM*	-14%	16%	5%
Cc1cc(NC(=O)CSc2nnc(-c3ccc([N+](=O)[O-])cc3)o2)no1	·	22%	?	·	9%	-10%
O=C(OCc1cn([C@@H]2C[C@H](c3ccccc3)N(C(=O)c3cccs3)C[C@H]2O)nn1)c1ccccc1	-15%	·	·	i	·	·
O=C(/C=C/c1ccco1)NC(=S)Nc1cc(C(F)(F)F)ccc1N1CCOCC1	6%	?	0%	i	30%	6%
COc1ccc(/C=N/NS(=O)(=O)c2ccc(C)cc2)cc1	-17%	3.3µM*	35%	-16%	32%	-1%
Cn1ncc2c(N3CCN(c4ccc(F)cc4)CC3)ncnc21	-16%	·	·	-25%	·	·
COCCn1nnnc1CN(Cc1cc2cc(OC)c(OC)cc2[nH]c1=O)C1CCCC1	-11%	·	0%	·	-2%	-11%
CCN(CC)CCCNC(=O)c1nn(-c2ccc(C)cc2)c(=O)c2c1c1ccccc1n2C	3%	·	·	13%	·	·
CCCCC1(Cc2ccc([N+](=O)[O-])cc2)C(=O)N(c2ccccc2)N(c2ccccc2)C1=O	?	?	4.1µM*	?	13µM*	22%
O=C(CCc1ccccc1)NNC(=S)NC(=O)c1ccccc1	-10%	?	?	-4%	-2%	-155%
COC(=O)C1=CN(Cc2ccc(OC)c(OC)c2)C=C(C(=O)OC)C1c1cccc(F)c1	·	10µM*	9.3µM*	·	?	?
FC(F)(F)c1cnc(NNC(=S)Nc2cccnc2)c(Cl)c1	?	?	?	10µM*	?	·
COc1ccccc1Nc1nc(N)nc(CCl)n1	-2%[7.34 µM]	-10%	?	-6%[7.34 µM]	4.5µM*	6%
C=CCn1c(COc2ccccc2F)nnc1SCC(=O)NC(=O)NCc1ccco1	-8%	5%	·	0%	14%	10%
CC/C(C)=C1\SC(N2CCN(c3cccc(C(F)(F)F)c3)CC2)=NC1=O	·	63%	?	·	8%	1%
SMILES	VACV Venus inh	Pf growth 96h	Pf growth 48h	VACV mCherry inh	HCV inhibitor	NS1 function inh
Cc1nc2c(o1)C(=O)c1ccccc1C2=Nc1ccccc1	2.8µM*	·	·	2.5µM*	2.8µM*	·
CCn1c(SCC(=O)Nc2cc(C)on2)nc2c([nH]c3ccccc32)c1=O	-12%	?	30%	-14%	-25%	25%
O=C(c1cc2ccccc2o1)N1CCN(c2ccccn2)CC1	5%	13µM*	4.7µM*	-12%	2%	5%
O=C(NNC(=O)c1ccc(Br)o1)c1ccc(NS(=O)(=O)c2cccs2)cc1	-7%	·	·	i	13%	·
O=C(NC1=C(NC2CCS(=O)(=O)C2)C(=O)c2ccccc2C1=O)c1ccccc1 (stereo not drawn)	·	?	1.7µM*	·	?	-8%
COc1ccc(/C=C2\C(=O)NCC(=O)N2Cc2ccccc2)cc1	?	3%	-20%	·	?	-3%
O=C(CN(C1CCCCC1)S(=O)(=O)c1ccc(F)cc1)NCC1CCCO1 (stereo not drawn)	11µM*	·	·	?	?	·
COc1ccc(C(=O)C[n+]2ccc(N(C)C)cc2)cc1	-16%	?	1.2µM*	i	?	-2%
Cc1ccc(C(=O)NNC(=O)c2ccc(SCC3CCCO3)c([N+](=O)[O-])c2)cc1 (stereo not drawn)	·	-33%	18%	·	-12%	-3%
O=c1c2ccccc2nc2n1CCO2	-5%	13%	·	-13%	30%	1%
Cc1cc(NC(=O)C2CCCCC2)ncc1NC(=O)c1ccccn1	·	0%	-6%	·	-9%	-7%
O=C(Oc1c(Cl)cc(Cl)c2cccnc12)N1CCCCC1	·	5.2µM*	-12%	·	-25%	-21%
CCN1CCN(c2ccc(NC(=O)COc3ccc(Cl)cc3C)cc2)CC1	·	·	·	·	10µM*	·
CCOC(=O)c1c(N)n(-c2cccc(OC)c2)c2nc3ccccc3nc12	-2%	·	·	-14%	·	·
